# Data taken from PubChem BioAssay AID624255 (Broad Institute, 2012).
# Values joined by “and” are separate entries in the source; they are usually repeats but may differ in a detail not shown here. Identical values can stand only once. In all, about 77,000 compounds went through this assay and about 4,600 (6%) were called active. Roughly 1% stayed inconclusive and do not appear here.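 How the source made its calls: active means mean inhibition above about 93%, with at least 55% of replicates each passing it (limit read from the data, passing the limit was not always enough); inconclusive means only one of those two conditions holds; inactive means neither condition holds.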 Only a selection was taken, and actives are over-represented in it overall. The source holds several records for some structures; these can differ, active in one and inactive in another.
# Experiment: growth inhibition of T. cruzi in host fibroblasts – cell-based, beta-gal Tulahuen parasites, NIH3T3 host, luminescence, primary screen (AID 624255)
# Settings: T. cruzi beta-gal in NIH3T3, GalScreen luminescence, 90 h; at 8.34 µM; stronger effect = higher value
row,SMILES,inhibition
1,CCNC[C@@H]1[C@@H](c2ccccc2)[C@@H](CO)N1C(=O)Cc1ccccn1,31.9% (inactive)
2,C[C@@H]1CN([C@H](C)CO)C(=O)c2cc(NS(=O)(=O)c3cccs3)ccc2O[C@@H](C)CCCCO[C@H]1CN(C)Cc1ccc(C(F)(F)F)cc1,97.6% (active)
3,C[C@H]1CN([C@@H](C)CO)C(=O)CCCn2cc(nn2)CO[C@@H]1CN(C)S(=O)(=O)c1ccc(-c2ccccc2)cc1,3.26% (inactive) and 11.9% (inactive)
4,CC(=O)N(C)C[C@H]1Oc2cc(-c3ccc(C)cc3)ccc2S(=O)(=O)N([C@@H](C)CO)C[C@@H]1C,98.5% (inactive)
5,COc1cccc(NC(=O)N[C@@H]2CC[C@H](CC(=O)NCc3ccccn3)O[C@H]2CO)c1,-39.2% (inactive)
6,CCC(=O)N1C[C@@H](C)[C@H](OC)CN(C)C(=O)c2ccc(NC(=O)Nc3ccccc3)cc2OC[C@@H]1C,13.5% (inactive)
7,CC(C)CC#Cc1cnc2c(c1)C(=O)N([C@@H](C)CO)C[C@@H](C)[C@H](CN(C)C(=O)Cc1ccncc1)O2,107% (active)
8,Cc1ccc(S(=O)(=O)N2C[C@@H](O)COC[C@@H]3O[C@@H](CC(=O)N[C@H]4CCN(Cc5ccccc5)C4)CC[C@H]32)cc1,-6.53% (inactive)
9,O=C(C[C@@H]1CC[C@@H](NC(=O)Nc2ccc(F)cc2)[C@H](CO)O1)NCCN1CCCC1,30.1% (inactive)
10,CNC[C@@H]1OCCCC[C@@H](C)Oc2ccc(NS(C)(=O)=O)cc2C(=O)N([C@H](C)CO)C[C@@H]1C,4.76% (inactive)
11,Cc1ccc(S(=O)(=O)Nc2ccc3c(c2)C(=O)N([C@@H](C)CO)C[C@@H](C)[C@H](CN(C)C(=O)NC(C)C)OCCCC[C@H](C)O3)cc1,46% (inactive)
12,C[C@@H]1CN([C@@H](C)CO)C(=O)c2cc(NC(=O)Nc3cccc4ccccc34)ccc2O[C@H]1CN(C)Cc1ccc(Cl)c(Cl)c1,97.7% (active)
13,O=C(C[C@@H]1CC[C@@H](NC(=O)CC2CC2)[C@H](CO)O1)NCc1ccc(-c2ccccc2)cc1,36.4% (inactive)
14,CCCC#Cc1ccc([C@@H]2[C@@H](C#N)N(C(=O)C3CCCC3)[C@@H]2CO)cc1,102% (active)
15,C[C@@H]1CN([C@H](C)CO)C(=O)c2cc(-c3ccccc3)cnc2O[C@H]1CN(C)C(=O)Nc1ccccc1,-81.2% (inactive)
16,O=C(Nc1cc(F)ccc1F)N1CCCCN2[C@H](CO)[C@@H](c3ccc(-c4cccnc4)cc3)[C@@H]2C1,69.1% (inactive)
17,COCC(=O)N1C[C@H](C)[C@@H](OC)CN(C)C(=O)c2cc(NC(=O)c3ccc(OC)cc3)ccc2OC[C@H]1C,5.7% (inactive)
18,N#C[C@@H]1[C@H](c2ccc(C#Cc3cccc(F)c3)cc2)[C@@H](CO)N1C(=O)C1CCCC1,97.3% (active)
19,C[C@@H]1CN([C@H](C)CO)C(=O)c2cc(NC(=O)Nc3ccc(F)cc3)ccc2O[C@@H](C)CCCCO[C@H]1CN(C)Cc1ccc(Cl)c(Cl)c1,102% (active)
20,CC=Cc1ccc2n(c1=O)C[C@@H]1[C@@H](CO)[C@H](C(=O)N(C)C)[C@H]2N1CCc1ccccc1 (mixture of isomers),37% (inactive)

row,SMILES,inhibition
1,CCC(=O)N(C)C[C@H]1Oc2cc(-c3ccccc3F)ccc2S(=O)(=O)N([C@H](C)CO)C[C@@H]1C,81.3% (inactive)
2,CN(C)CCCNC(=O)C[C@H]1CC[C@H]2[C@@H](COC[C@H](O)CN2C(=O)c2ccncc2)O1,-84.6% (inactive)
3,CN1c2ccc(-c3ccccc3)cc2[C@@H]2[C@@H](CCN2C(=O)c2ccncc2)[C@@H]1CO,103% (active)
4,Cc1noc(C)c1S(=O)(=O)N(C)C[C@@H]1Oc2ccc(NC(=O)Cn3cnnn3)cc2CC(=O)N([C@@H](C)CO)C[C@@H]1C,-16.4% (inactive)
5,C[C@@H]1CN([C@H](C)CO)C(=O)c2cc(-c3cccc(C#N)c3)cnc2O[C@H]1CN(C)C(=O)C1CCC1,-99.6% (inactive)
6,C[C@@H]1CN([C@H](C)CO)C(=O)c2cc(-c3ccc(C#N)cc3)cnc2O[C@@H]1CN(C)C(=O)Nc1ccccc1,33.2% (inactive)
7,O=C(NC[C@@H]1[C@@H](c2ccccc2)[C@H](CO)N1C(=O)C1CCC1)NC1CCCC1,-28.8% (inactive)
8,CC(=O)N1[C@H](CO)[C@@H](c2ccc(-c3ccccc3)cc2)[C@H]1CNC(=O)C1CC1,-18% (inactive)
9,CC(=O)N1CCCCN2[C@H](C1)[C@@H](c1ccc(-c3ccc(F)cc3)cc1)[C@@H]2CO,71% (inactive)
10,CC(C)NC(=O)Nc1ccc2c(c1)C(=O)N(C)[C@H]1CC[C@H](CC(=O)NCC3CCCCC3)O[C@@H]1CO2,22.4% (inactive)
11,C[C@@H]1CN([C@@H](C)CO)S(=O)(=O)c2ccc(C#CCN(C)C)cc2O[C@@H]1CN(C)C(=O)CC1CC1,27.9% (inactive)
12,C[C@@H]1CN([C@H](C)CO)S(=O)(=O)c2ccc(C#CCN(C)C)cc2O[C@@H]1CN(C)C(=O)CN(C)C,-40.2% (inactive)
13,C[C@H](CO)N1C[C@H](C)[C@H](CN(C)C(=O)CCC(F)(F)F)OCCCC[C@H](C)Oc2ccc(NS(C)(=O)=O)cc2C1=O,-3.61% (inactive)
14,CN1c2ccc(-c3ccc(C#N)cc3)cc2[C@@H]2[C@@H](CCN2S(=O)(=O)c2cccc(F)c2)[C@@H]1CO,72.5% (inactive)
15,C[C@@H](O)C#Cc1ccc([C@H]2[C@@H](CO)N3CCCCN(S(=O)(=O)c4ccccc4)C[C@@H]23)cc1,59.2% (inactive)
16,Cn1cnc(S(=O)(=O)N2CCCCN3[C@H](CO)[C@@H](c4ccc(-c5ccc(F)cc5)cc4)[C@@H]3C2)c1,11.8% (inactive)
17,CC(C)NC(=O)N1CCCCN2[C@@H](CO)[C@@H](c3ccc(C#C[C@@H](C)O)cc3)[C@@H]2C1,75.5% (inactive)
18,CCCN(C)C[C@@H]1Oc2cc(C#Cc3ccc(F)cc3)ccc2S(=O)(=O)N([C@H](C)CO)C[C@H]1C,100% (active)
19,CCS(=O)(=O)Nc1ccc2c(c1)C(=O)N(C)C[C@@H](OC)[C@@H](C)CN(C(=O)COC)[C@H](C)CO2,-5.98% (inactive)
20,C[C@H](CO)N1C[C@H](C)[C@@H](CN(C)C(=O)C2CC2)Oc2ncc(-c3cccc(C#N)c3)cc2C1=O,68.3% (inactive)

row,SMILES,inhibition
1,COc1ccc(S(=O)(=O)N(C)C[C@H]2OCCCC[C@H](C)Oc3ccc(NS(=O)(=O)c4c(C)noc4C)cc3C(=O)N([C@@H](C)CO)C[C@@H]2C)cc1,23.4% (inactive)
2,COCC(=O)Nc1ccc2c(c1)C(=O)N(C)C[C@@H](OC)[C@@H](C)CN(CC1CCCCC1)[C@@H](C)CO2,5.52% (inactive)
3,C[C@@H]1CN([C@@H](C)CO)S(=O)(=O)c2ccc(C#Cc3ccc(F)cc3)cc2O[C@H]1CN(C)C(=O)NC1CCCC1,114% (active)
4,CC(C)NC(=O)Nc1ccc2c(c1)C(=O)N([C@@H](C)CO)C[C@H](C)[C@H](CN(C)C(=O)Nc1ccc(F)cc1)OCCCC[C@@H](C)O2,10.6% (inactive)
5,O=C(C[C@H]1CC[C@H]2[C@@H](COC[C@H](O)CN2C(=O)c2ccccn2)O1)N1CCN(c2ccccc2)CC1,-3.75% (inactive)
6,CNC(=O)C[C@@H]1CC[C@@H]2[C@H](COc3ccc(NC(=O)c4cccs4)cc3C(=O)N2C)O1,9.57% (inactive)
7,CC(C)CC#Cc1ccc2c(c1)O[C@@H](CN(C)C(=O)c1ccccc1F)[C@H](C)CN([C@H](C)CO)S2(=O)=O,54% (inactive)
8,COc1ccc(S(=O)(=O)Nc2ccc3c(c2)CC(=O)N([C@H](C)CO)C[C@@H](C)[C@H](CN(C)S(=O)(=O)c2c(C)noc2C)O3)cc1,-5.62% (inactive)
9,O=C(c1ccccc1)N1CC[C@H]2[C@H](CO)Nc3ccc(-c4ccc(F)cc4)cc3[C@H]21,59.1% (inactive)
10,N#Cc1ccc(-c2ccc3c(c2)[C@@H]2[C@@H](CCN2C(=O)Cc2ccncc2)[C@@H](CO)N3)cc1,108% (active)
11,CC(C)C#Cc1ccc2c(c1)O[C@@H](CN(C)CC1CCOCC1)[C@H](C)CN([C@H](C)CO)S2(=O)=O,91.2% (inactive)
12,COC(=O)C[C@@H]1CC[C@@H]2[C@H](COc3ccc(NC(=O)c4ccccc4OC)cc3C(=O)N2C)O1,44.4% (inactive)
13,C[C@@H]1CN([C@H](C)CO)S(=O)(=O)c2ccc(C#C[C@@H](C)O)cc2O[C@@H]1CN(C)Cc1ccc(-c2ccccc2)cc1,73.7% (inactive) and 125% (active)
14,C[C@@H]1CCCCO[C@@H](CN(C)C(=O)Nc2ccc(C(F)(F)F)cc2)[C@H](C)CN([C@H](C)CO)C(=O)c2cc(NC(=O)c3ccccc3)ccc2O1,94.9% (inactive)
15,O=C(c1cnccn1)N1CC[C@@H]2[C@H](CO)Nc3ccc(-c4cccc(F)c4)cc3[C@@H]21,109% (active)
16,CC(C)CC#Cc1ccc2c(c1)O[C@H](CN(C)C(=O)C1CC1)[C@@H](C)CN([C@@H](C)CO)S2(=O)=O,115% (active)
17,Cc1ccc(S(=O)(=O)N(C)C[C@@H]2OCCCC[C@@H](C)Oc3ccc(NC(=O)C4CCCCC4)cc3C(=O)N([C@H](C)CO)C[C@H]2C)cc1,24% (inactive)
18,CCC(=O)N(C)C[C@@H]1Oc2cc(-c3ccccc3OC)ccc2S(=O)(=O)N([C@H](C)CO)C[C@H]1C,52.7% (inactive)
19,C[C@@H]1CCCCO[C@H](CN(C)Cc2ccccc2)[C@@H](C)CN([C@H](C)CO)C(=O)c2cc(NS(=O)(=O)c3ccc(Cl)cc3)ccc2O1,-26.9% (inactive)
20,C[C@@H]1CCCCO[C@@H](CN(C)CC2CC2)[C@H](C)CN([C@H](C)CO)C(=O)c2cc(NC(=O)C3CCCCC3)ccc2O1,102% (active)
